# Measured values reported in PubChem BioAssay.
# “And” between values parts separate entries of the source, which are not always exact repeats. Identical values can stand only once. The source made the active and inactive calls. Cut-off read from the data, not from the text of the source, unless noted: active = inhibition above about 80%; inactive = the rest.
# Tests used:
# [1] = stimulators of nuclear beta-catenin in C2C12, primary screen, imaging, WNT3A-conditioned medium, mouse C2C12, NPC library (AID 1117326; in the data active = nuclear beta-catenin stimulation mostly above about 4.2%, no sharp cut-off; inactive = mostly below about 10%); details: stronger effect = higher value
# [2] = stimulators of insulin release from INS-1E, primary screen, cell-based, 5 mM glucose, NPC library (AID 1117329;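 active = compound raises insulin release from rat beta cells at 5 mM glucose, no numeric limit stated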); details: rat INS-1E insulin secretion, at 10 µM, stronger effect = higher value
# [3] = growth inhibition of GSK3B-pretreated HCT116 cells – cell-based, CellTiter-Glo, 0.2 to 20 µM (AID 1117336;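 active = compounds lowering colon cancer cell viability after pretreatment blocking the GSK3B kinase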); details: HCT116 viability after GSK3B inhibitor, at 20 µM, stronger effect = higher value
# [4] = inhibition of endothelial tube formation, primary screen, imaging, VEGF stimulated, CD31 staining, tube area, NPC library (AID 1117340;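 active = compound that reduces growth-factor-driven endothelial tube area in a mixed cell culture, no cutoff stated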); details: VEGF-stimulated ADSC/ECFC co-culture, at 10 µM, stronger effect = higher value
# [5] = glucagon-like peptide 1 release enhancers, primary assay, NCI-H716 cell line, NPC library (AID 1117341;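 active = compound raises GLP1 secretion from the human gut endocrine cells, with no numeric limit stated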); details: NCI-H716 cells, at 10 µM, stronger effect = higher value
# [6] = HCT116 colon cancer cell growth inhibition, primary screen, CellTiter-Glo luminescence, NPC library (AID 1117342;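 active = compounds that lower survival of HCT116 colon cancer cells in the luminescence readout, no numeric limit stated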); details: at 20 µM (top of the series)
# [7] = CellTiter-Glo luminescent readout of SW480 viability loss, NPC library primary (AID 1117343;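 active = compounds that lower viability of the colon cancer cells in the luminescence readout, with no numeric limit stated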); details: CellTiter-Glo luminescence; at 20 µM (top of the series) unless noted
# [8] = decreased DLD-1 cellular survival, CellTiter-Glo luminescent readout, NPC compound collection, primary HTS (AID 1117346;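 active = compounds that lower survival of DLD-1 colon cancer cells in the luminescence readout, no cutoff given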); details: DLD-1 viability, CellTiter-Glo luminescence; at 20 µM (top of the series)
# [9] = differential killing of epithelial or mesenchymal cells, primary screen, imaging, PC-3E GFP, TEM4-18 mCherry, co-culture (AID 1345086;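 active = compounds killing one labelled cell type while sparing the other, by normalised counts and ratio limits, not self-fluorescent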;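 note: cells exposed to compound for 72 h before imaging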;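 for red/green cell ratio (normalised): normalised mesenchymal count divided by normalised epithelial count so high means epithelial killing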); details: imaging cell counts, at 1 µM
# [10] = sensitizers of A549 cells to miR-34 induction, primary screen, imaging, A549 dox-inducible miR-34, nuclei and caspase counts (AID 1347080;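 active = compounds whose cell count with miR-34 switched on is under 0.7 times the count with it off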); details: A549 miR-34 inducible, Hoechst nuclei count, 48 h
# [11] = survival rescue of mitochondrial mutant cells in low glucose, primary screen, MELAS cybrids, Rieske KO mouse fibroblasts, CellTiter-Glo (AID 1508586;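 active = mean z-score across replicates of 1.96 or higher in either the MELAS or the Rieske mutant cell line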;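 note: z relative to plate mean and SD of compound and empty wells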)
# [12] = target: NAD(+) hydrolase SARM1 (Homo sapiens) (UniProt Q6SZW1); experiment: SARM1 TIR NADase inhibitors, cell lysate, NAD-Glo luminescence (AID 1508614;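 active = compound whose remaining NAD level is above about 45 nM, limit read from the data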;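 note: higher remaining NAD means stronger inhibition of SARM1 NADase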); details: SAM-TIR HEK293T lysate NADase, at 1 µM, stronger effect = higher value
# [13] = LFS_MB_P medulloblastoma growth inhibition, cell-based, chromothripsis tumors, cisplatin or BGB combos (AID 1671449); details: LFS_MB_P medulloblastoma cells;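 note: cells exposed for 96 hours; 0% = vehicle DMSO and 100% = killing by high DMSO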
# [14] = HDN33 neuroblastoma growth inhibition, cell-based, chromothripsis tumors, cisplatin or BGB combos (AID 1671450); details: HDN33 neuroblastoma cells, stronger effect = higher value;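 note: cells exposed to compound for four days; 0% = vehicle DMSO and 100% = cell killing by high DMSO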
# [15] = ICB984 medulloblastoma cell growth inhibition, synergistic combos for chromothripsis tumors, cisplatin or BGB combos (AID 1671451; call rule not given here;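 note: cells exposed for 96 hours before readout; 0% = vehicle DMSO and 100% = killing by high DMSO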); details: ICB984 medulloblastoma cells, drug combinations, stronger effect = higher value
# [16] = HTB85 osteosarcoma cell growth inhibition, synergistic combos for chromothripsis tumors, BGB or cisplatin IC20 combos (AID 1671453); details: HTB85 osteosarcoma cells, drug combinations, stronger effect = higher value;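 note: cells exposed for 96 hours before readout; 0% = vehicle DMSO and 100% = high DMSO killing control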
# [17] = MDA-MB-436 breast carcinoma cell growth inhibition, synergistic combos for chromothripsis tumors, BGB or cisplatin combos (AID 1671458; call rule not given here;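 note: cells exposed for 96 hours; 0% = vehicle DMSO and 100% = killing by high DMSO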); details: MDA-MB-436 breast carcinoma growth inhibition, drug combinations, stronger effect = higher value
# Chain of NAD(+) hydrolase SARM1 (Homo sapiens) (Q6SZW1 whole entry, looked up): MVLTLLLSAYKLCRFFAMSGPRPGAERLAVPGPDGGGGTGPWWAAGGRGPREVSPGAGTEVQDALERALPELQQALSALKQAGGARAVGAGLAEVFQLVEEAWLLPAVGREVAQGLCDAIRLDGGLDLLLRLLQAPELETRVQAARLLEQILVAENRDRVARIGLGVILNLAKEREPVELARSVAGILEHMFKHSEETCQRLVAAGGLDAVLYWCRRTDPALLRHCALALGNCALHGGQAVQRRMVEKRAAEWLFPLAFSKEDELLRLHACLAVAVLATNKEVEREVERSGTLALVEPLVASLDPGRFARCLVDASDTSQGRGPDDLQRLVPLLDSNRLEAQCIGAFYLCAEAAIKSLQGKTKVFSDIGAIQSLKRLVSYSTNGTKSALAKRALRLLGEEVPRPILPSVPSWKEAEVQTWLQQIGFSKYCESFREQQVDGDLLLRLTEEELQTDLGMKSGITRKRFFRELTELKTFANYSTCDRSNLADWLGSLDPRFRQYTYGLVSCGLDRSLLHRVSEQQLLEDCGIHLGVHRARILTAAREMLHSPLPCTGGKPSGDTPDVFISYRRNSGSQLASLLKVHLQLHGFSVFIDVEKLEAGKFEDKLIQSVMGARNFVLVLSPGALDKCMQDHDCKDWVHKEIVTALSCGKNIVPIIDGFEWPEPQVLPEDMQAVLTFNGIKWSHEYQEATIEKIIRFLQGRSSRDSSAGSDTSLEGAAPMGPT
smiles,measurement,setting,value
O=c1cc[nH]c(=O)[nH]1,nuclear beta-catenin stimulation,[1]; at 10 µM,2.3% (inactive)
same,nuclear beta-catenin stimulation,"[1]; stimulation, at 2 µM",0.3%
same,insulin secretion stimulation,[2],0% (inactive)
same,viability decrease,[3],0.75% (inactive)
same,tube area decrease,[4],-14.5% (inactive)
same,GLP1 secretion stimulation,[5],-2.6% (inactive)
same,inhibition of viability,[6],1% (inactive)
same,viability decrease (inhibition),[7],8% (inactive)
same,viability decrease (inhibition),[8],3.55% (inactive)
same,red/green cell ratio (normalised),"[9]; actives lie on both sides, counts scaled to control wells, 1 = unselective",1.11 (inactive)
same,normalised cell number,[9]; measured here: epithelial PC-3E GFP cell survival,1.05
same,normalised cell number,[9]; measured here: mesenchymal TEM4-18 mCherry cell survival,1.16
same,fold change,"[10]; stronger effect = lower value, cell number ratio, induced over uninduced",0.956 (inactive) and 0.943 (inactive)
same,fold change,[10]; measured here: relative caspase fold change +Dox/-Dox,0.736 and 0.726
same,cell count,"[10]; measured here: total cells with miR-34 induction, stronger effect = lower value",8740 and 8670
same,cell count,[10]; measured here: total cells without miR-34 induction,9140 and 9190
same,z-score,"[11]; MELAS cybrid survival, CellTiter-Glo 48 h, stronger effect = higher value",-0.276 (inactive)
same,z-score,"[11]; Rieske KO mouse fibroblast survival, CellTiter-Glo 72 h",-0.187
same,remaining NAD,[12],10 nM (inactive)
same,inhibition,"[13]; at 0.5 µM, stronger effect = higher value",-22.6% (inactive)
same,inhibition,"[13]; measured here: combination with BGB IC20, at 0.005 µM",-16.6%
same,inhibition,"[13]; measured here: combination with BGB IC40, at 0.005 µM",-38.5%
same,inhibition,"[13]; measured here: combination with BGB IC40, at 0.05 µM",-9.29%
same,inhibition,"[13]; measured here: combination with cisplatin, at 0.5 µM, stronger effect = higher value",-28.9%
same,inhibition,"[13]; measured here: combination with cisplatin, at 5 µM, stronger effect = higher value",-19.9%
same,inhibition,"[14]; BGB combo, at 5 µM",-47.9%
same,inhibition,[14]; at 0.5 µM,-41.6% (inactive)
same,inhibition,"[14]; cisplatin combo, at 5 µM",-56.4%
same,inhibition,"[14]; measured here: with BGB IC20 combination, at 0.5 µM",-36.5%
same,inhibition,"[14]; measured here: with cisplatin IC20 combination, at 0.5 µM",-23.5%
same,inhibition,"[14]; single agent, at 5 µM",-52%
same,inhibition,"[15]; BGB IC20 combo, at 0.005 µM",-14.6%
same,inhibition,"[15]; BGB IC40 combo, at 0.005 µM",-47.1%
same,inhibition,"[15]; BGB IC40 combo, at 0.05 µM",-28.5%
same,inhibition,[15]; at 0.5 µM,-27% (inactive)
same,inhibition,"[15]; cisplatin combo, at 0.05 µM",-28.5%
same,inhibition,"[15]; cisplatin combo, at 0.5 µM",-48.6%
same,inhibition,"[15]; cisplatin combo, at 5 µM",-27.5%
same,inhibition,"[15]; measured here: 5 uM single agent, at 5 µM",-5.8%
same,inhibition,[16]; at 0.5 µM,-37.5% (inactive)
same,inhibition,"[16]; measured here: with BGB IC20, at 0.5 µM",-69.8%
same,inhibition,"[16]; measured here: with BGB IC20, at 5 µM",-35.2%
same,inhibition,"[16]; measured here: with cisplatin IC20, at 0.5 µM",-26.2%
same,inhibition,"[16]; measured here: with cisplatin IC20, at 5 µM",-33.2%
same,inhibition,"[16]; single agent, at 5 µM",-19.7%
same,inhibition,[17]; at 0.5 µM,-27.5% (inactive)
same,inhibition,"[17]; measured here: BGB combination, at 0.5 µM",-30.5%
same,inhibition,"[17]; measured here: BGB combination, at 5 µM",-26.1%
same,inhibition,"[17]; measured here: cisplatin combination, at 0.5 µM",-40.8%
same,inhibition,"[17]; measured here: cisplatin combination, at 5 µM",-24%
